The values below come from the supplement of paper PMC10646978.

Common to all, as to conditions: modulator concentration 10 µM
For assay [1], the system named is RAW-Dual (murine macrophage reporter line). As to the kind of experiment: NF-kB reporter (SEAP) activity fold change vs agonist alone; higher = enhanced NF-kB activity. The method in brief:
(§1)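 Compound reached 10 μM final in each well by pin transfer, onto RAW-Dual murine macrophage reporter cells seeded at 50 000 per well in 384-well plates. After 1 hour at 37 °C, the cells were stimulated overnight with a PRR agonist. SEAP in the supernatant was read with QUANTI-Blue at 620 nm absorbance for NF-κB, and Lucia luciferase was read with QUANTI-Luc luminescence for IRF. Each signal was turned into fold change against the mean agonist-only control on the same plate, and two replicate plates were averaged with propagated errors.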

Assay [2] has the same test system. As to the kind of experiment: IRF reporter (Lucia luciferase) activity fold change vs agonist alone; higher = enhanced IRF activity. The method in brief:
as §1

Assay [3] has the same test system. As to the kind of experiment: viability score (confluency relative to resting cells, overnight) (fraction); higher = more viable, active = viable (0.7 or more). The method in brief: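 Overnight exposure to 10 μM final compound was carried out on RAW-Dual macrophages in 384-well plates. IncuCyte software generated two confluency masks over all wells imaged with IncuCyte. The viability score gives confluency in relation to resting cells. A compound met the cutoff if each mask exceeded 70% of resting cells.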

Setting [4] is: agonist: CpG ODN 1826 0.5 ug/mL.

± gives the standard deviation.

As for `COC(=O)c1ccc(CN2CCc3ccccc3C2)cc1`, the values for the NF-kB reporter in assay [1] (setting [4]), in assay [1] (agonist: LPS 0.1 ug/mL) and in assay [1] (agonist: MPLA […]) were 0.82 ± 0.089, 1.17 ± 0.08 and 1.3 ± 0.059, respectively. Further, the IRF reporter in assay [2] (agonist: 3'3'-cGAMP 10 ug/mL) was determined as 0.832 ± 0.052; in assay [2] (agonist: LPS 0.1 ug/mL), 0.974 ± 0.1; in assay [2] (agonist: MPLA […]) it was 1.5 ± 0.36. Further, in assay [3], the viability score is 0.938 (active).
`O=C(CSc1nnc(COc2ccc(Cl)cc2)o1)N1CCCc2ccccc21`: the NF-kB reporter in assay [1] (setting [4]) is 0.883 ± 0.044; in assay [1] (agonist: LPS 0.1 ug/mL), 1.12 ± 0.11; in assay [1] (agonist: MPLA […]), 0.853 ± 0.086. In addition, the IRF reporter in assay [2] (agonist: 3'3'-cGAMP 10 ug/mL) came to 0.885 ± 0.044; in assay [2] (agonist: LPS 0.1 ug/mL), 0.823 ± 0.05; in assay [2] (agonist: MPLA […]) it was 0.866 ± 0.29. Moreover, the viability score in assay [3] was 1.01 (active).
With `Cc1cc2nc(SCc3cc4c(cc3Cl)OCO4)[nH]c2cc1C`, the NF-kB reporter in assay [1] (setting [4]) came out at 0.749 ± 0.065; in assay [1] (agonist: LPS 0.1 ug/mL), 0.976 ± 0.047; in assay [1] (agonist: MPLA […]), 0.91 ± 0.094. The IRF reporter in assay [2] (agonist: 3'3'-cGAMP 10 ug/mL) was 0.636 ± 0.042; in assay [2] (agonist: LPS 0.1 ug/mL), 1.2 ± 0.083; in assay [2] (agonist: MPLA […]), 1.25 ± 0.12. For the same compound, the viability score in assay [3] was 1.01 (active).
Take `CC(CN1c2ccccc2Sc2ccccc21)N(C)C.Cl` (stereo not drawn): the NF-kB reporter in assay [1] (setting [4]) stood at 0.789 ± 0.11; in assay [1] (agonist: LPS 0.1 ug/mL) it was 1.17 ± 0.29; in assay [1] (agonist: MPLA […]), 0.96 ± 0.055. In addition, the IRF reporter in assay [2] (agonist: 3'3'-cGAMP 10 ug/mL) is 0.336 ± 0.024; in assay [2] (agonist: LPS 0.1 ug/mL), 1.16 ± 0.42; in assay [2] (agonist: MPLA […]) it was 1.15 ± 0.091. In assay [3], the viability score is 0.389 (inactive).
As for `Cc1ccc(C)n1-c1ccc(C(=O)OCC(=O)c2ccc([N+](=O)[O-])cc2)cc1`, the NF-kB reporter was determined as 0.888 ± 0.071 in assay [1] (setting [4]), 0.845 ± 0.054 in assay [1] (agonist: LPS 0.1 ug/mL) and 1.31 ± 0.42 in assay [1] (agonist: MPLA […]). Besides, the figures for the IRF reporter in assay [2] (agonist: 3'3'-cGAMP 10 ug/mL), in assay [2] (agonist: LPS 0.1 ug/mL) and in assay [2] (agonist: MPLA […]) were 0.666 ± 0.044, 1.1 ± 0.064 and 1.01 ± 0.14, respectively. Besides, the viability score in assay [3] is 0.976 (active).
For the compound `Cc1c(C)c2c(c(C)c1O)CCC(C)(CCCC(C)CCCC(C)CCCC(C)C)O2` (stereo not drawn), the NF-kB reporter in assay [1] (setting [4]) came to 1.02 ± 0.085; in assay [1] (agonist: LPS 0.1 ug/mL), 0.997 ± 0.052; in assay [1] (agonist: MPLA […]) it was 1.06 ± 0.023. The figures for the IRF reporter in assay [2] (agonist: 3'3'-cGAMP 10 ug/mL), in assay [2] (agonist: LPS 0.1 ug/mL) and in assay [2] (agonist: MPLA […]) were 0.92 ± 0.057, 0.965 ± 0.13 and 0.994 ± 0.1, respectively. Further, the viability score in assay [3] was 0.987 (active).
On to `COc1cc(C2C(C(=O)c3ccccc3)=C(O)C(=O)N2c2cccnc2)ccc1O` (stereo not drawn), for which the NF-kB reporter in assay [1] (setting [4]) is 0.915 ± 0.14; in assay [1] (agonist: LPS 0.1 ug/mL), 0.595 ± 0.13; in assay [1] (agonist: MPLA […]), 0.582 ± 0.1. The values for the IRF reporter in assay [2] (agonist: 3'3'-cGAMP 10 ug/mL), in assay [2] (agonist: LPS 0.1 ug/mL) and in assay [2] (agonist: MPLA […]) were 0.758 ± 0.068, 0.849 ± 0.074 and 0.785 ± 0.13, respectively. Besides, the viability score in assay [3] is 0.97 (active).
In the case of `FC(F)(F)c1ccc(/C=C/c2nc(COc3ccc(CCCCn4ccnn4)cc3)co2)cc1`, the NF-kB reporter was determined as 1.26 ± 0.17 in assay [1] (setting [4]), 1.71 ± 0.29 in assay [1] (agonist: LPS 0.1 ug/mL) and 1.46 ± 0.09 in assay [1] (agonist: MPLA […]). Moreover, the IRF reporter in assay [2] (agonist: 3'3'-cGAMP 10 ug/mL) is 0.914 ± 0.028; in assay [2] (agonist: LPS 0.1 ug/mL) it was 1.67 ± 0.14; in assay [2] (agonist: MPLA […]), 1.77 ± 0.16. Also, in assay [3], the viability score is 0.995 (active).
With `C[C@H]1[C@@H](OC(=O)CCC(=O)O)O[C@@H]2O[C@]3(C)CC[C@H]4[C@H](C)CC[C@@H]1[C@@]24OO3`, the NF-kB reporter in assay [1] (setting [4]) came out at 1.02 ± 0.071; in assay [1] (agonist: LPS 0.1 ug/mL), 1.12 ± 0.11; in assay [1] (agonist: MPLA […]), 0.95 ± 0.043. In addition, the results for the IRF reporter in assay [2] (agonist: 3'3'-cGAMP 10 ug/mL), in assay [2] (agonist: LPS 0.1 ug/mL) and in assay [2] (agonist: MPLA […]) were 0.934 ± 0.11, 1.11 ± 0.14 and 1.06 ± 0.25, respectively. Besides, the viability score in assay [3] was 1 (active).
With `CC(O)c1cn(-c2cccc(C(F)(F)F)c2)nn1` (stereo not drawn), the NF-kB reporter was 1.05 ± 0.35 in assay [1] (setting [4]), 1.16 ± 0.072 in assay [1] (agonist: LPS 0.1 ug/mL) and 1.04 ± 0.078 in assay [1] (agonist: MPLA […]). Further, the results for the IRF reporter in assay [2] (agonist: 3'3'-cGAMP 10 ug/mL), in assay [2] (agonist: LPS 0.1 ug/mL) and in assay [2] (agonist: MPLA […]) were 0.861 ± 0.038, 1.15 ± 0.12 and 1.23 ± 0.17, respectively. For the same compound, the viability score in assay [3] is 1 (active).
Consider `O=C(NCC1CCN(C(=O)c2ccncc2)CC1)c1ccc(Oc2ccccc2)cc1`, for which the figures for the NF-kB reporter in assay [1] (setting [4]), in assay [1] (agonist: LPS 0.1 ug/mL) and in assay [1] (agonist: MPLA […]) were 0.988 ± 0.058, 0.954 ± 0.096 and 0.893 ± 0.026, respectively. In addition, the IRF reporter in assay [2] (agonist: 3'3'-cGAMP 10 ug/mL) turned out to be 0.873 ± 0.066; in assay [2] (agonist: LPS 0.1 ug/mL), 0.882 ± 0.057; in assay [2] (agonist: MPLA […]), 0.932 ± 0.12. In addition, the viability score in assay [3] is 0.997 (active).
In the case of `COc1ccc(N2CC(C(=O)NCc3ccccc3C(F)(F)F)CC2=O)cc1` (stereo not drawn), the NF-kB reporter in assay [1] (setting [4]) was 1 ± 0.11; in assay [1] (agonist: LPS 0.1 ug/mL) it was 1.07 ± 0.085; in assay [1] (agonist: MPLA […]), 0.935 ± 0.041. Also, the IRF reporter was 1.03 ± 0.051 in assay [2] (agonist: 3'3'-cGAMP 10 ug/mL), 1.2 ± 0.1 in assay [2] (agonist: LPS 0.1 ug/mL) and 1.14 ± 0.29 in assay [2] (agonist: MPLA […]). For the same compound, the viability score in assay [3] is 1 (active).
For `CCC1=C(C)CN(C(=O)NCCc2ccc(S(=O)(=O)NC(=O)N[C@H]3CC[C@H](C)CC3)cc2)C1=O`, the results for the NF-kB reporter in assay [1] (setting [4]), in assay [1] (agonist: LPS 0.1 ug/mL) and in assay [1] (agonist: MPLA […]) were 1.08 ± 0.085, 1.08 ± 0.062 and 1.03 ± 0.066, respectively. The values for the IRF reporter in assay [2] (agonist: 3'3'-cGAMP 10 ug/mL), in assay [2] (agonist: LPS 0.1 ug/mL) and in assay [2] (agonist: MPLA […]) were 1.22 ± 0.23, 0.95 ± 0.067 and 0.915 ± 0.14, respectively. Also, the viability score in assay [3] is 0.996 (active).
`COc1ccccc1-c1cc(-c2ccccc2)nc(SCC(=O)c2cc3ccccc3oc2=O)c1C#N`: the NF-kB reporter turned out to be 0.981 ± 0.058 in assay [1] (setting [4]), 1.02 ± 0.066 in assay [1] (agonist: LPS 0.1 ug/mL) and 0.966 ± 0.061 in assay [1] (agonist: MPLA […]). Further, the values for the IRF reporter in assay [2] (agonist: 3'3'-cGAMP 10 ug/mL), in assay [2] (agonist: LPS 0.1 ug/mL) and in assay [2] (agonist: MPLA […]) were 0.879 ± 0.034, 1.45 ± 0.16 and 1.07 ± 0.1, respectively. Further, the viability score in assay [3] is 1 (active).
